Assay outcomes deposited in PubChem BioAssay by several laboratories.
Sampled rows, rich in hits. Any-hit rate of the full collection: about 1.4%.
BJeLR viability: BJeLR cell viability loss; BJeLR (HRASV12) viability, CellTiter-Glo ATP luminescence, 48 h; inhibition, % (no concentration beside the values); 300,000 tested, 0.17% active; AID 1554; in the data active = inhibition above about 50%
RecA intein inh: Mtb RecA intein splicing inhibition; cell-free RecA intein splicing, fluorescence; inhibition, % (no concentration beside the values); 290,000 tested, 0.75% active; AID 2221; in the data active = inhibition above about 30%;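 note: 0% = vehicle wells and 100% = reference inhibitor control wells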
Target sequence (P9WHJ3 whole entry, looked up): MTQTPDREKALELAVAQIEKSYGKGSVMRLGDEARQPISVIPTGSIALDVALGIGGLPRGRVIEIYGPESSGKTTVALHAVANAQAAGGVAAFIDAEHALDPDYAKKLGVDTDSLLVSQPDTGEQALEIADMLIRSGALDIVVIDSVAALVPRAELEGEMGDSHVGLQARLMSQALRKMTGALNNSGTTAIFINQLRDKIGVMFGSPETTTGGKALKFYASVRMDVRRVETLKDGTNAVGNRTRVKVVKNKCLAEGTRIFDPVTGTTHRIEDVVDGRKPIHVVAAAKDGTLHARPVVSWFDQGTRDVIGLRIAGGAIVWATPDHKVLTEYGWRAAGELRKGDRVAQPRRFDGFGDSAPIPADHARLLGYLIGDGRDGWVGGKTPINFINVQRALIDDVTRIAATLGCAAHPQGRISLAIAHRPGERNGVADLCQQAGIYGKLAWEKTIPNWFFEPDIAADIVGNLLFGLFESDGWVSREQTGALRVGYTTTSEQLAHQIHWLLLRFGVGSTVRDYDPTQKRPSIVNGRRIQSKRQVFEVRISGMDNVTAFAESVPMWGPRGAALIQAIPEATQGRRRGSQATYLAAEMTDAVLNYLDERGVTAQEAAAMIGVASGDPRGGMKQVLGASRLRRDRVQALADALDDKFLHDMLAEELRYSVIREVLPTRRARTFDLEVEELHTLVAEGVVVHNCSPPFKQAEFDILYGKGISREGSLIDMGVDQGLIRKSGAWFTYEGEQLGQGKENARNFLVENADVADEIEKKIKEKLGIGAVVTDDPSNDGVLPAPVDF
PrPC surface inh: cell surface PrPC inhibition, primary TR-FRET screen | P04156 | TR-FRET read-out | inhibition, % at 13.8 µM | 370,000 tested, 0.43% active | AID 720596; in the data active = inhibition above about 24%; note: 0% = median of the test wells and 100% = reference compound wells
Mtb hypoxia rep: inhibitors of hypoxia-regulated fluorescent reporter in Mycobacterium tuberculosis; M. tuberculosis hypoxia-regulated fluorescent reporter, fluorescence; fluorescence inhibition, % (test concentration not listed); 300,000 tested, 0.1% active; AID 1159583; in the data active = fluorescence inhibition mostly above about 23%, no sharp cut-off; inactive = mostly below about 17%
PrP 5UTR inh: suppresses PrP 5' UTR mRNA reporter expression. 340,000 tested, 0.35% active. cell-based PrP 5' UTR mRNA reporter, plate reader. inhibition, % (no concentration beside the values); in the data active = inhibition above about 52%; note: 0 = median of the neutral control wells
3CLpro inhibitor: SARS-CoV 3CLpro protease inhibition | 290,000 tested, 0.14% active | recombinant SARS-CoV 3CLpro, quenched FRET peptide cleavage | inhibition, % at 6 µM; in the data active = inhibition above about 12%
Active calls of the source: *; . = no result shown.

SMILES	BJeLR viability	RecA intein inh	PrPC surface inh	Mtb hypoxia rep	PrP 5UTR inh	3CLpro inhibitor
CC(=O)C1=C(C)N(CC2CC2)C(=O)NC1c1ccc(Br)cc1 (stereo not given)	.	.	.	5	.	.
COC(=O)C1CC2CCC(O)CC2N1Cc1ccc(Cl)cc1 (stereo not given)	.	.	.	5	.	.
CCC(CC)NC(=O)Nc1cccc(C)c1C	-2	1	0	9	-11	2
COC(=O)C1=C(C(=O)OC)[C@]2(C3CC=CCNC(Cc4ccccc4)C(=O)N3Cc3ccccc3)C=CC1O2 (stereo not given in full)	.	.	.	6	.	.
CC(=O)c1c(C)[nH]c(C(=O)COc2cc(C)ccc2C(C)C)c1C	15	7	26*	10	-3	2
COc1ccc(O)c(C=NNC(=O)CCn2nnc3ccccc32)c1	.	.	.	0	.	.
O=[N+]([O-])c1ccccc1N/N=C\c1ccccc1Cl	72*	0	0	.	-129	-3
Cc1ccc(C)c(NC(=O)CN2C(=O)NC(C)(c3ccc4c(c3)OCCO4)C2=O)c1 (stereo not given)	.	.	-2	34*	-23	.
Cn1c(=O)c2c(nc(SCc3ccccc3)n2Cc2ccc(Cl)cc2)n(C)c1=O	7	-5	0	.	-10	1
CCN(Cc1ccccc1)c1ccc(C=NN2CCOCC2)cc1	.	.	.	12	.	.
O=C(NNC(=O)c1ccc([N+](=O)[O-])o1)c1ccccc1	-12	39*	-16	.	0	2
Cc1cccc(OCC(=O)Nc2cc(NC(=O)COc3cccc(C)c3C)cc(C(=O)O)c2)c1C	0	2	7	1	-13	8
Cc1ccc(C=NNC(=O)Cc2c(F)cccc2Cl)s1	.	.	.	13	.	.
O=c1c(Br)ccc(Br)cc1Br	.	.	88*	12	-18	.
CC1=NN(c2ccccc2)C(=O)/C1=C\c1ccc(Oc2ccc([N+](=O)[O-])cc2[N+](=O)[O-])cc1	-1	84*	-40	.	-9	-11
O=c1cnnc(N/N=C/c2ccccn2)[nH]1	63*	-7	19	.	25	0
CC(C)(C)NC(=O)CSc1ncnc2c1nnn2Cc1ccccc1Cl	-1	61*	13	.	-14	2
COc1ccc2c(c1)c(C(=O)NN=Cc1cccc(Br)c1)c(C)n2C	.	.	.	7	.	.
CCOc1cccc(/C=N/Nc2ccc(S(=O)(=O)N(CC)CC)cn2)c1O	52*	5	-4	.	29	1
Cn1cnc([N+](=O)[O-])c1Oc1ccc2ccccc2c1	-16	36*	6	-1	5	-12
CCOc1cc(/C=C2\COc3ccccc3C2=O)cc(Br)c1OCC(=O)N(C)C	65*	14	-10	2	-18	6
CC(Oc1ccc(Cl)cc1Cl)c1nc(-c2ccc(NC(=O)c3cccnc3)cc2)no1 (stereo not given)	72*	-1	-2	.	-14	-2
S=c1[nH]nc(COc2ccccc2)n1N=Cc1ccc(Cl)cc1Cl	.	.	.	2	.	.
CC/C(=C/c1sc2ccc(C)cc2[n+]1CCO)SC	10	34*	6	2	-14	2
COc1ccc(S(=O)(=O)Nc2cc(Sc3ncn[nH]3)c(O)c3ccccc23)cc1	.	.	57*	.	.	6
SMILES	BJeLR viability	RecA intein inh	PrPC surface inh	Mtb hypoxia rep	PrP 5UTR inh	3CLpro inhibitor
Cc1oc2c(c1C(=O)O)C(=O)c1ccccc1C2=O	-1	68*	-17	3	-48	3
COc1ccc2c(c1)OC(c1ccc3c(c1)OCO3)C(O)C2=O (stereo not given)	.	.	.	21	.	.
Cc1ccc(C2C3C(=O)N(C)C(=O)C3[C@]3(C)C(=O)N(Cc4ccc(-c5ccccc5)cc4)CC(=O)N23)o1 (stereo not given in full)	.	.	.	0	.	.
Cn1nnnc1Sc1ncnc2scc(-c3ccccc3)c12	-20	4	4	4	7	3
Cc1ccc(-c2nc(-c3ccccc3)no2)c(Cl)c1	11	6	-1	2	65*	-2
Cn1nnnc1Sc1ncnc2scc(-c3ccc(F)cc3)c12	3	32*	-4	5	-28	5
COCc1c(C(=O)NN=C(C)c2ccncc2)nnn1-c1nonc1N	.	.	.	-14	.	.
Cc1ccc2sc(N(CCCN(C)C)C(=O)c3ccc(S(=O)(=O)N4CCc5ccccc5C4)cc3)nc2c1C	6	-2	-9	10	-24	.
COc1ccccc1C1CC(=O)Nc2cc3c(cc21)OCCO3 (stereo not given)	47	-3	14	19	10	1
O=C(O)c1cccc(Cn2c(Cl)c(C=NNc3ccccc3)sc2=O)c1	.	.	.	-2	.	.
COc1cccc2sc(N(CCCN(C)C)C(=O)c3ccc(S(=O)(=O)N4CCc5ccccc5C4)cc3)nc12	1	1	-10	2	-5	-4
Cc1ccc2c(c1)-c1c(ssc1=S)C(C)(C)N2C(=O)CSC1=NCCS1	-7	30*	-11	1	-6	0
COCc1[nH]nc2c1C(c1ccccc1F)C(C#N)=C(N)O2 (stereo not given)	-21	35*	-5	4	-1	3
CN(CCCN1CCOCC1)C(=O)c1cc(COc2cccc(C(F)(F)F)c2)on1	-3	-6	2	-3	6	5
Cc1ccnc(NC(=O)CCCOc2cc(=O)n(C)c3ccccc23)c1	12	2	39*	4	-20	7
COC(=O)/C(=C1/Oc2cc(C)oc(=O)c2S1)C(F)(F)F	12	44*	-5	.	0	-1
CCOC=Nc1c(C#N)c(CC#N)nn1-c1ccccc1	.	.	.	1	.	.
CCN(CC)S(=O)(=O)c1ccc(NN=Cc2ccc(O)cc2O)nc1	.	.	.	8	.	.
Cc1[nH][nH]c(=O)c1[C@@H](c1ccccc1[N+](=O)[O-])C(C#N)C#N	5	62*	1	1	-20	1
COc1cccc2c1OC(=NO)C(C(=O)Nc1ccc(C)cc1)C2 (stereo not given)	.	.	.	4	.	.
Cc1nc2ccc(CN(C)c3ccc(C(=O)N[C@@H](CCC(=O)O)C(=O)O)s3)cc2c(=O)[nH]1	72*	-4	.	.	.	.
Cc1cccc(C(=O)ON=C2CC3CCC2(C)C3(C)C)c1 (stereo not given)	.	.	.	-12	.	.
CC(C)c1ccc(NC(=S)NCc2cccs2)cc1	-7	.	0	15	-23	3
Cc1c(N2C(=O)/C(=C/c3ccc(N(C)C)cc3)N(C)C2=S)c(=O)n(-c2ccccc2)n1C	.	.	-65	40*	-12	.
O=C(CCSc1nnc(-c2ccccc2)o1)N1CCOCC1	0	0	3	40*	-25	5
CC(C)(C)OC(=O)NCCCCCNC(=O)c1nc[nH]c1C(=O)NCc1ccc(CNC(=O)OC(C)(C)C)cc1	.	.	25*	5	-6	.
Cn1cnc(Sc2ncnc3nc[nH]c23)c1[N+](=O)[O-]	54*	-4	6	.	-23	3
CC1=CSC(=C(C#N)C(=O)N2CCCCC2)N1c1ccccc1	.	.	.	10	.	.
O=c1c2ccccc2nc(/C=C/c2ccc([N+](=O)[O-])o2)n1CCCO	52*	2	24	.	1	-3
